According to PubChem BioAssay (Tox21):
Results filed as inconclusive are left out. Entries that show only a call come without a potency. Activity calls are given as the source filed them. Calls follow the shape of the dose curve; as a rule, active = well fitted cell-killing curve with a large enough effect in the repeat runs; inconclusive = weak or mixed curves, or effect the other way; inactive = flat fitted curve, though single readings scatter.

Assay: qHTS assay to identify small molecule agonists of the androgen receptor (AR) signaling pathway in the presence of an antagonist - cell viability counter screen (AID 1259379); also: nearly all actives have a fitted effect of over 25% in size
Settings: MDA-kb2 viability, CellTiter-Fluor, 16 h; series mostly up to 92.4 µM
Excerpt: National Center for Advancing Translational Sciences [NCATS]
NIH Chemical Genomics Center [NCGC]
U.S. Environmental Protection Agency [EPA]
National Institutes of Environmental Health Sciences [NIEHS]
National Toxicology Program [NTP]
U.S. Food and Drug Administration [FDA]
Androgen receptor (AR) is an important member of nuclear receptor family. Its signaling plays a critical role in AR-dependent prostate cancer and other androgen related diseases. Considerable attention has been given in the past decades to develop methods to study and screen for the environmental chemicals that have the potential to interfere with metabolic homeostasis, reproduction, developmental and behavioral functions. Therefore AR binding assay for screening against androgen agonists and antagonists can be used to identify potential endocrine disruptors.
MDA-kb2 cells (from ATCC, deposited by Wilson et al.) are human breast carcinoma cells that were stably transfected with a luciferase reporter gene under control of the MMTV promoter that contains response elements for both androgen receptor (AR) and glucocorticoid receptor (GR). This particular screening for measuring luciferase reporter gene activity using MDA-kb2 cells against Tox21 10K library compounds is a confirmation study on agonist mode screening in the presence of AR-antagonist compound (Nilutamide) at 3.0uM final concentration. The cytotoxicity of the compounds was tested in parallel by measuring the cell viability using CellTiter-Fluor assay system (Promega, Madison, WI) in the same wells.
Tox21 Assay Protocol Summary:
MDA-kb2 cells (cells cultured without CO2) were dispensed at 3,000 cells/well in 4uL of culture medium into white wall/solid-bottom 1536-well plates (Corning Life Sciences, Corning, NY) using a Multidrop Combi (Thermo Fisher Scientific Inc., Waltham, MA) dispenser. The assay plates were incubated at 37C and 0% CO2 for 5hr. One uL of 3.0uM (final concentration) Nilutamide or assay buffer was added using two separate tips of Flying Reagent Dispenser (FRD, Aurora Discovery, San Diego, CA). Then 23nL of compounds dissolved in DMSO at 15 concentrations and positive controls were transferred to the assay plates using a Pintool station (Wako, San Diego, CA). The assay plates were incubated at 37C and 0% CO2 for 16 hr. After 15hr incubation at 37C, 1uL/well CellTiter-Fluor reagent (Promega Corporation) was added to each well of the assay plates using FRD. After 1hr incubation at 37C and 0% CO2, the fluorescence signal was measured using a ViewLux plate reader (PerkinElmer, Shelton, CT).

Row | SMILES | Potency
1 | O=C(Cl)c1ccccc1 | inactive
2 | CCCC(C)C1(CC)C(=O)N=C(S)NC1=O (stereo not given) | inactive
3 | C/C=C/CC#N | inactive
4 | CCOP(=S)(OCC)SCCl | inactive
5 | CCN(CC)C1CCCCC1 | inactive
6 | O=C(CCl)NCO | inactive
7 | C=C(Cl)CCl | inactive
8 | CCCCCCCCSC(=O)Oc1cc(Cl)nnc1-c1ccccc1 | inactive
9 | CCN[C@@H](C)Cc1ccccc1 | inactive
10 | CCCN1CCC[C@@H]2Cc3[nH]ncc3C[C@H]21 | inactive
11 | O=c1[nH]c2ccccc2o1 | inactive
12 | CN1COCN(Cc2cnc(Cl)s2)/C1=N\[N+](=O)[O-] | inactive
13 | COC(=O)c1ccc(CBr)cc1 | inactive
14 | BrCc1ccc(Br)cc1 | inactive
15 | O=CCCl | inactive
16 | C[C@H](CN1CCOCC1)C(C(=O)N1CCCC1)(c1ccccc1)c1ccccc1 | inactive
17 | O=C(O)C(F)(F)C(F)(F)C(F)(F)C(F)(F)C(F)(F)C(F)(F)F | inactive
18 | CCOC(=O)Nc1cccc(OC(=O)Nc2ccccc2)c1 | inactive
19 | CCCOC(=O)c1cncn1C(C)c1ccccc1 (stereo not given) | inactive
20 | CCN[C@@H](C)Cc1cccc(C(F)(F)F)c1 | inactive

Row | SMILES | Potency
21 | ClCC1CO1 (stereo not given) | inactive
22 | CCOP(=S)(OCC)Oc1ccc(Cl)cc1Cl | inactive
23 | CC(C)NCC(O)c1ccc([N+](=O)[O-])cc1 (stereo not given) | inactive
24 | CC(C)[N+](C)(CCC(C(N)=O)(c1ccccc1)c1ccccc1)C(C)C | inactive
25 | C=CC(=O)OCCN(C)C | inactive
26 | COc1ccc(CN2CCNCC2)c(OC)c1OC | inactive
27 | CC1N=C(N)OC1c1ccccc1 (stereo not given) | inactive
28 | c1ccc2c(c1)CCNC2 | inactive
29 | CN(CCO)CCO | inactive
30 | N#CN=C1SCCN1Cc1ccc(Cl)nc1 | inactive
31 | CCC(CC)(CNC(=O)CCCO)c1cccc(OC)c1 | inactive
32 | CN=CNc1ccc(C)cc1C | inactive
33 | Clc1nc(Cl)nc(Nc2ccccc2Cl)n1 | inactive
34 | COc1ccc(C=O)cc1O | inactive
35 | CON(C)C(=O)Nc1ccc(Br)cc1 | inactive
36 | CC(C)(C)NC[C@H](O)c1ccc(O)cc1Cl | inactive
37 | C[C@H](N)C(=O)c1ccccc1 | inactive
38 | CNC(=O)O/N=C(/CSC)C(C)(C)C | inactive
39 | CC(C)N(Cc1ccccc1)C(=O)C(C)(C)C | inactive
40 | c1cncc([C@@H]2CCCCN2)c1 | inactive
